In the library only some 21% were active in any assay of this set; here they are far more common.
Sm TGR inh: qHTS Assay for the Inhibitors of Schistosoma Mansoni Peroxiredoxins. purified TGR, DTNB reduction, TNB absorbance 405 nm. actives 3% (n = 360,000). Potency, µM (doses to about 114 µM), inactives show top-dose activity change, negative = inhibition, most hits filed as inhibitors. AID 485364, 2010; note: potency is the fitted concentration of half-maximal effect; % is set by controls: 0 for no effect and ±100 for the full control effect; nearly all actives have a fitted effect of over 60% in size
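First, TGR (20 nM dispensed) and NADPH were mixed with compound. Second, a 15 min room-temperature incubation followed. Third, further NADPH and then DTNB were added to start the reaction. Finally, TNB absorbance was monitored kinetically.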
Shiga inhibitor: A qHTS for Small Molecule Inhibitors of Shiga Toxin | AID 2315, 2010 | actives 9.2% (n = 290,000) | inhibition, % at 38.7 µM | Vero cells, Shiga toxin protein synthesis inhibition reporter; in the data active = inhibition mostly above about 28%, no sharp cut-off; inactive = mostly below about 43%; note: 0% is about no effect
Cycloheximide cs: Cycloheximide Counterscreen for Small Molecule Inhibitors of Shiga Toxin; cell reporter, cycloheximide protein synthesis inhibition counterscreen; max response, %; actives 12% (n = 300,000); AID 2314, 2010; in the data active = max response mostly above about 13%, no sharp cut-off; inactive = mostly below about 14%; note: read at 38.3 µM for the half of the compounds with a filed dose; 0% is about no effect
Pf growth 96h: Primary qHTS for delayed death inhibitors of the malarial parasite plastid, 96 hour incubation. actives 6.9% (n = 320,000). AID 504834, 2011. P. falciparum luciferase reporter growth, 96 h. Potency, µM (titrated, usually from 28.7 µM), without a hit: at the top dose activity change, negative = inhibition, most hits filed as inhibitors; note: potency is the fitted concentration of half-maximal effect; % is set by controls: 0 for no effect and ±100 for the full control effect
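Compounds incubated with erythrocytes infected by luciferase-expressing P. falciparum (2% hematocrit, 0.05% parasitemia final) for 96 hours, 37 C in 5% CO2. Growth inhibition scored as decreased luciferase luminescence.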
NS1 inh: qHTS Assay for Inhibitors of Influenza NS1 Protein Function; Potency, µM (top dose mostly 46.1 µM), for the others: at the highest dose activity, positive = more growth; actives 0.4% (n = 270,000); calls by dose curve; note: potency is the fitted concentration of half-maximal effect; actives are rising curves; nearly all actives have a fitted effect of over 50% in size
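Growth recovery, yeast-based: influenza A NS1 expressed in S. cerevisiae causes slow growth, and suppressors are detected by OD600. The parent strain without NS1 is used as positive control.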
Pf growth 48h: Primary qHTS for delayed death inhibitors of the malarial parasite plastid, 48 hour incubation. P. falciparum luciferase growth in erythrocytes, 48 h. actives 5.9% (n = 310,000). Potency, µM (titrated, usually from 28.7 µM), for inactives: at the top dose activity change, negative = inhibition, actives largely listed as inhibitors; note: potency is the fitted concentration of half-maximal effect; % is set by controls: 0 for no effect and ±100 for the full control effect
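Here the parasites carry a stable luciferase gene and grow inside erythrocytes in Albumax-based RPMI medium with compound for one erythrocytic cycle. Activity is scored as loss of luminescent signal.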
Active calls of the source: *; i = inactive; ? = inconclusive; . = no result shown; [ ] = dose if it differs, or a comment. Unless noted, calls come from the whole dose curve; as a rule, active = well fitted curve in the direction sought with a large enough effect; inconclusive = small, poorly fitted or top-dose-only effect, or another doubt; inactive = no such curve, though single readings can be large; an effect the other way counts as inactive or inconclusive.

SMILES	Sm TGR inh	Shiga inhibitor	Cycloheximide cs	Pf growth 96h	NS1 inh	Pf growth 48h
COc1ccc(-c2csc(NC(=O)c3c(OC)cccc3OC)n2)cc1	5.0%	-7.6	-3.0	?	-3.4%	5.86µM*
O=C(NNC(=O)C1C2C=CC(C2)C1C(=O)O)c1ccccc1 (stereo not drawn)	0.9%	100.6*	38.6*	-16.3%	-10.9%	4.2%
COc1cccc(CNC(=O)CCC2CCCN(C(=O)CCn3cncn3)C2)c1 (stereo not drawn)	.	29.1	5.6	?	-6.7%	-6.9%
COc1ccc2c(C)c(C(=O)N3CCN(Cc4ccccc4)CC3)oc2c1	6.5%	7.9	6.8	?	-6.3%	5.8%
O=C(NC1CCCCCCC1)NC1CCCCC1	-10.4%	22.8	26.1*	161.7%	-4.5%	119.5%
CC(=O)Nc1ccc(C(=O)CCl)cc1	12.6µM*	.	.	42.3%	.	38.3%
CCN1C(=O)/C(=C2\C=Cc3cc(C)ccc3N2CC)OC1=S	-18.4%	7.4	-1.8	0.2%	-18.5%	-2.6%
CCOc1ccc(NC(=O)CN(C)C(=O)c2cc(S(=O)(=O)N3CCCCC3)ccc2Cl)cc1OCC	-4.0%	.	.	?	.	-2.4%
Cc1ccc(NCc2cccn2-c2nnc(N3CCC(C(=O)NCc4ccc(F)cc4)CC3)s2)cc1	-20.3%	.	.	.	.	.
CCOC(=O)[C@@H]1[C@H]2COc3ccccc3[C@H]2N2C(=O)N(c3cccc(F)c3)C(=O)[C@]12C	-20.9%	12.6	-1.1	?	11.2%	0.0%
CCn1cc(S(=O)(=O)c2ccc(C)cc2)[nH]c1=O	6.2%	-4.5	-5.7	?	0.2%	2.3%
COc1cc(OC)c(NS(=O)(=O)c2c(C(=O)N3CCCCCC3)c(C)n(C)c2C)cc1Cl	23.0%	.	.	.	.	.
O=C(COC(=O)CNC(=O)c1ccccc1Cl)Nc1ccccc1Cl	4.1%	.	.	-4.9%	.	13.2%
COC(=O)c1cc(S(=O)(=O)N2CCN(c3ccc(F)cc3)CC2)cn1C	-7.0%	-2.5	-6.9	9.28µM*	2.6%	29.0%
COc1cc(C(=O)NCCc2ccccc2)ccc1OCC(=O)N1CCOCC1	4.5%	.	.	-16.2%	.	-15.9%
COc1cccc(CNC(=O)Cc2c(C)c3ccc(OC)c(C)c3oc2=O)c1	13.6%	.	.	.	.	.
CC(=O)N1CCc2cc(N=NC3=C(O)CC(C)(C)CC3=O)ccc21	-2.2%	45.7*	27.2*	32.1%	.	?
O=C(N/N=C/c1ccccc1)NC1CCCCC1	-9.9%	46.3	30.7*	33.5%	-9.5%	58.8%
CC(=O)Nc1ccc(-c2csc(Nc3cccc(C)n3)n2)cc1	4.6%	73.5*	49.6*	6.9%	2.8%	154.6%
O=C(O)c1cc(N/N=C/c2c(O)ccc3ccccc23)ccc1Cl	?	160.1*	63.4*	160.5%	-4.3%	253.7%
CCOC(=O)CNC(=O)N1CCCC(C(=O)c2ccc3c(c2)OCO3)C1 (stereo not drawn)	0.2%[57.1 µM]	-18.5	1.6	11.7µM*	1.0%	2.2%
CCC(C)c1ccc(NC(=O)c2cccnc2)cc1 (stereo not drawn)	-8.8%	59.3*	43.3*	4.9%	-2.1%	-26.6%
CN(CC(=O)NC1CCCCCC1)S(=O)(=O)c1ccc2c(c1)n(C)c(=O)c(=O)n2C	-10.8%	-4.2	-3.7	?	7.1%	.
COc1ccc(C2/C=C\CN(S(=O)(=O)/C=C/c3ccccc3)[C@H](Cc3ccccc3)C(=O)N2Cc2ccc(F)cc2)cc1 (stereo partly drawn)	22.4µM*	7.1	-0.6	?	9.8%	?
COc1ccc(NC(=O)CSc2nc3ccccc3n2Cc2cccc(OC)c2)cc1	-22.5%	.	.	.	.	.
SMILES	Sm TGR inh	Shiga inhibitor	Cycloheximide cs	Pf growth 96h	NS1 inh	Pf growth 48h
O=C(NCC(c1ccco1)N1CCN(c2ccccc2F)CC1)C(=O)NC1CCCC1 (stereo not drawn)	7.5%	.	.	?	.	?
Cc1cccc(C)c1N(CC(=O)Nc1cc(Cl)ccc1Oc1ccccc1)S(C)(=O)=O	1.9%	16.1	-2.6	?	-1.9%	10.4µM*
COc1ccccc1-c1cc(C(=O)N2CCOCC2)no1	1.1%	89.5*	29.3*	?	-2.8%	97.3%
Cc1ccc(C)c(N2CCN(C(=O)c3cc4cc5ccc(C)cc5nc4s3)CC2)c1	-6.9%	.	.	.	.	.
Cc1cccc(N2C(=O)C3CCCN3C2=S)c1C (stereo not drawn)	0.7%	.	.	?	.	13.1µM*
O=C(O)CC1(c2ccc(F)cc2)C2CC3CC(C2)CC1C3 (stereo not drawn)	19.2%	-11.3	-2.9	0.5%	-52.6%	-19.3%
O=[N+]([O-])c1cccnc1NCCc1c[nH]c2ccccc12	3.3%	67.6*	30.8*	102.4%	-2.9%	141.3%
Cn1cnc([N+](=O)[O-])c1Sc1ncnc2nc[nH]c12	10µM*	0.1	-0.2	?	3.1%	?
CCOc1cc(N2CCOCC2)c(OCC)cc1NC(=O)COc1cccc(CC)c1	-5.7%	.	.	?	.	10.4µM*
COc1cc(OC)c(NC(=O)Cn2c(=O)c(C(F)(F)F)nc3ccccc32)cc1Cl	1.8%	.	.	.	.	.
Cc1ccc(C(C(=O)NC2CCCC2)N(C(=O)CNC(=O)c2ccco2)c2ccccc2)o1 (stereo not drawn)	-2.1%	-5.7	-2.5	?	-8.3%	-16.8%
Cc1ccc(C)c(Cn2c(=O)n(-c3ccc(F)cc3)c(=O)c3sc4ccccc4c32)c1	7.4%	.	.	.	.	.
Cc1nn(Cc2ccc(Cl)cc2)c(C)c1NC(=O)CSc1n[nH]c(C)c1[N+](=O)[O-]	-2.3%	-13.6	0.7	13.1µM*	-11.9%	-11.7%
O=C(Nc1sc2c(c1C(=O)NCc1cccnc1)CCCC2)c1cc(=O)c2ccccc2o1	5.7%	.	.	.	.	.
CCOC(=O)Cc1csc(NC(=O)CCN2C(=O)c3cccc([N+](=O)[O-])c3C2=O)n1	-14.9%	-9.7	-4.7	13.1µM*	3.7%	9.1%
O=C(O)Cc1c(Cl)ccc(Cl)c1Cl	.	-14.2	-1.8	.	.	.
Cc1c(C)n(-c2ccccc2)c2ncnc(NCCN(C)C)c12	-1.0%	-15.6	-3.2	21.4%	0.3%	2.1%
COc1ccc(C(=O)NCCN2C(=O)S/C(=C\c3cccnc3)C2=O)cc1[N+](=O)[O-]	-12.3%	43.0*	24.6*	?	-7.0%	?
O=C(CNC1CCCCC1)Nc1ccc([N+](=O)[O-])cc1C(=O)Nc1ccccc1F	-2.3%	-2.6	-0.2	?	1.0%	?
COc1cc(/C=C/c2cccc[n+]2C)ccc1OCC(=O)Nc1ccccc1	-4.5%	-3.8	-1.4	0.0%	-4.4%	1.04µM*
CC1=NN(C(N)=S)C(=O)C1N=Nc1ccccc1O (stereo not drawn)	-0.4%	15.5	15.3*	-19.0%	14.8%	40.6%

Screens as filed in PubChem BioAssay.
